# In the library only some 1.6% were active in any assay of this set; here they are far more common.
# GC-A act = GC-A stimulated cGMP production enhancers – HEK293 GC-A cells, cGMP TR-FRET, EC30 ANP, primary screen. Atrial natriuretic peptide receptor 1 (Homo sapiens), P16066. 0% at EC30 ANP, 100% saturating ANP. activation, % at 10 µM. hit rate 0.14% among 370,000. AID 1671463, 2021; in the data active means activation above about 40%
# PG9 Ab binder = binders of HIV-1 gp120 antibody PG9, primary screen, biochemical, TR-FRET | hit rate 0.43% among 360,000 | HIV-1 gp120 / PG9 antibody interaction | TR-FRET gp120-PG9 antibody binding | inhibition, % at 6.7 µM; in the data active means inhibition above about 8.5%
# V-ATPase pHluor = regulators of yeast V-ATPase proton pumping, primary screen, pHLuorin cytosolic pH fluorescence; S. cerevisiae; response, % at 10 µM; hit rate 0.37% among 350,000; in the data active means response mostly above about 7.3%, no sharp cut-off; inactive means mostly below about 5.4%; further: actives read high
# NPR2 activator = human GC-B receptor activators, primary screen, HEK293 GC-B cells, cGMP TR-FRET, EC30 CNP | AID 1920062, 2024 | 0% at EC30 CNP, 100% saturating CNP | activation, % at 10 µM | Atrial natriuretic peptide receptor 2 (Homo sapiens), P20594 | hit rate 0.11% among 370,000;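 active means activation at 10 µM reaching about 35% in either raw or pattern-adjusted values, limit read from the data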
# Rev-erbA mod = modulators of Rev-erb alpha DNA binding, primary screen, biochemical, FITC-DNA, fluorescence polarization, uHTS. Nuclear receptor subfamily 1 group D member 1 (Homo sapiens), P20393. Rev-erbα–FITC-DNA binding, 90 min. activity, % at 10 µM. hit rate 0.79% among 370,000;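 active means activity above about 14%, limit read from the data; passing the limit was not always enough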;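 further: 0% = DMSO wells with 35 nM protein and 100% = DMSO wells with 750 nM protein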
# Target sequence (P20393 whole entry, looked up): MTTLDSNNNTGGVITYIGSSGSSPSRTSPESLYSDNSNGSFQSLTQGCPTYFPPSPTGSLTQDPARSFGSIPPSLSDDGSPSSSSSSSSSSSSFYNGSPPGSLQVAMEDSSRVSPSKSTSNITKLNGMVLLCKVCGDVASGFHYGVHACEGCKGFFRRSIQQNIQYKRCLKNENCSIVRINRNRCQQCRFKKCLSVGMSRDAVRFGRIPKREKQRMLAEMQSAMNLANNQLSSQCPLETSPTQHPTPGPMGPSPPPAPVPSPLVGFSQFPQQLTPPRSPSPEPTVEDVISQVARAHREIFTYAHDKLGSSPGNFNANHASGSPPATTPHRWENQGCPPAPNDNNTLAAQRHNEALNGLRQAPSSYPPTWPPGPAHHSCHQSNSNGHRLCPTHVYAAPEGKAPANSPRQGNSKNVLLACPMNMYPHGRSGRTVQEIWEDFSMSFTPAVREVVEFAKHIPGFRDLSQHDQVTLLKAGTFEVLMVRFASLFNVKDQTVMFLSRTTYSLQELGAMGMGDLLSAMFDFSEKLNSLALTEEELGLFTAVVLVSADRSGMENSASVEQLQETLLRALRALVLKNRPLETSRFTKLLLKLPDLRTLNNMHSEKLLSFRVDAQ
# PG9 binder conf = binders of anti-gp120 antibody PG9, confirmation, biochemical, TR-FRET. shares compounds with PG9 Ab binder. TR-FRET PG9 antibody binding. hit rate 90% among 1,500. inhibition, % at 6.7 µM; in the data active means inhibition above about 9%
# PGV04 Ab binding = binders of control antibody PGV04, counter-screen for PG9 antibody binder project, biochemical, TR-FRET, distinct HIV envelope site; shares compounds with PG9 Ab binder; TR-FRET PGV04 antibody-gp120 binding; inhibition, % at 6.7 µM; hit rate 95% among 1,500; AID 651604, 2012; in the data active means inhibition above about 9.5%
# * hit, by the source's call; · = not tested or not shown.
SMILES,GC-A act,PG9 Ab binder,V-ATPase pHluor,NPR2 activator,Rev-erbA mod,PG9 binder conf,PGV04 Ab binding
Cn1c(=O)c2cc(S(=O)(=O)NC(Cc3ccccc3)C(=O)NCc3ccco3)ccc2n(C)c1=O (stereo unspecified),1,-2,6,5,4,·,·
NC(=O)C1CCN(c2ccc(S(=O)(=O)N3CCC(Cc4ccccc4)CC3)cn2)CC1,0,14*,10,-2,1,24*,34*
CCCc1nc2sc3c(=O)[nH]cnc3c2c2c1CCCC2,0,2,·,-4,19,·,·
O=C(CSc1nnc(-c2ccc(Cl)cc2)n1-c1ccccc1)NN=Cc1c[nH]c2ccccc12,-14,·,·,-6,-8,·,·
COc1ccccc1NC(C)=O,3,12*,0,1,-3,6,8
CCCC1=Nc2cc(C(=O)NCCCN3CCOCC3)ccc2Sc2ccccc21,2,12*,-2,-2,4,11*,15*
O=[N+]([O-])c1ccccc1/C=C/C=Nn1c(-c2ccc(F)cc2)n[nH]c1=S,-1,·,·,-5,4,·,·
Cn1cc(CNC(=O)c2cc(-c3ccccc3)nc3ccc(Br)cc23)cn1,9,11*,-3,4,13,14*,20*
CC(=O)c1sc(C(C)(C)C)cc1NC(=O)CCC(=O)O,6,10*,-2,6,1,19*,23*
C=CCn1c(=S)[nH]c2cc(C(=O)NCCc3ccc(S(N)(=O)=O)cc3)ccc2c1=O,-3,-1,3,-2,-1,·,·
Cc1cccc(-n2c(-c3ccco3)n[nH]c2=S)c1,9,14*,-2,3,0,17*,20*
Cc1cc(N2C(=O)C(O)=C(C(=O)c3ccco3)C2c2cccc(Cl)c2)no1 (stereo unspecified),3,3,3,1,-1,·,·
S=c1[nH]ccc2ccccc12,0,11*,7,1,-5,4,11*
O=C(CCN1CCC(c2ccccc2)C1)c1ccc2c(c1)OCCO2 (stereo unspecified),16,1,0,2,2,·,·
CCN=C1SC(C(N)=O)CC(=O)N1CC (stereo unspecified),4,9.0*,-1,0,-6,-1,18*
O=C(CN1C(=O)CCC1=O)Nc1nc(-c2cccs2)cs1,10,-2,-6,3,2,·,·
COc1ccc(Cl)cc1-c1cc(C(=O)NCc2ccc(C(F)(F)F)cc2)[nH]n1,17,1,·,7,-1,·,·
C[C@H]1CCCN1c1cccc2c1S(=O)(=O)N(C1CC1)CCCO2,-1,·,·,7,7,·,·
CCOc1ccc(NC(=O)Nc2nc3ccc(S(C)(=O)=O)cc3s2)cc1,1,14*,2,-5,10,19*,22*
CSc1ncccc1C(=O)OCC(=O)Nc1ccc(Cl)cn1,-4,17*,1,-6,-3,9.9*,15*
CCn1c2ccccc2c2cc(CN3CCN(S(=O)(=O)Cc4ccccc4)CC3)ccc21,-2,14*,1,-4,1,16*,26*
O=C(c1cncnc1)N1CCC(n2nnc3ncccc32)CC1,2,·,·,-4,6,·,·
COCCCN1C(=O)C(=O)/C(=C(/O)c2ccc(OC(C)C)cc2)C1c1cccnc1 (stereo unspecified),1,10*,0,9,0,14*,19*
Cc1ccc(SCCC(=O)Nc2ccc(OCc3ccccc3)cc2)cc1,-1,9.2*,-2,-1,3,15*,19*
CNC(=S)Nc1sc2c(c1C(=O)OC)CCC2,-5,-2,1,0,2,·,·
SMILES,GC-A act,PG9 Ab binder,V-ATPase pHluor,NPR2 activator,Rev-erbA mod,PG9 binder conf,PGV04 Ab binding
CCc1nn(CCCC(=O)N(C)Cc2ccccc2)c(=O)c2cc3occc3n12,1,0,-2,-4,-1,·,·
Cc1cc(C)cc(N(CC(=O)NC2CCC(C)CC2)S(=O)(=O)c2ccc(C(C)(C)C)cc2)c1 (stereo unspecified),2,·,·,7,0,·,·
CC(=O)Nc1ccc(N/C=C(\C=O)c2nc3ccccc3o2)cc1,0,0,-33,0,3,·,·
CCN(CC)CCCN1C(=O)C(O)=C(C(=O)c2cc3cccc(OC)c3o2)C1c1ccncc1 (stereo unspecified),8,15*,-5,10,-1,26*,37*
COc1cc(OC)cc(-c2c(C#Cc3ccsc3)c3cc(-c4ccc(OC)c(OC)c4)ccc3n2C)c1,5,-3,1,0,5,·,·
O=c1[nH]c(SCc2ccc(Cl)cc2)nc2ccsc12,-2,-1,·,-7,-6,·,·
CC1Cc2ccccc2N1C(=O)COC(=O)c1ccc(N(C)C)cc1 (stereo unspecified),-3,12*,-2,1,6,13*,16*
CSc1nc(-c2cccs2)c(C#N)c(=O)[nH]1,40,49*,0,15,-9,55*,68*
O=C(CSc1ccc2nnc(-c3cccc(F)c3)n2n1)N1CCCc2ccccc21,5,9.1*,7,1,1,18*,39*
COc1cccc2cc(C(=O)Nc3cccnc3N3CCOCC3)c(=O)oc12,19,9.7*,5,13,-5,4,7
COC(=O)[C@]12C[C@H](CC(=O)NCC34CC5CC(CC(C5)C3)C4)C(=O)N(Cc3ccco3)C1=C[C@H](C(C)(C)C)O[C@@H]2C,-21,·,·,-17,-2,·,·
CC(C)CN1C(=O)[C@]2(CC(=O)N(C)C2c2ccccc2)c2cc(-n3cc(-c4ccccc4)nn3)ccc21 (stereo partly specified),5,·,·,3,-6,·,·
O=c1oc2cc(O)ccc2c2ccccc12,5,22*,5,2,-5,29*,38*
Cc1sc(NC(=S)NC(=O)C2CCCCC2)c(C(N)=O)c1C,-1,32*,1,0,7,24*,31*
O=C1C(=O)N(CCCN2CCOCC2)C(c2ccc(Cl)cc2)/C1=C(\O)c1ccc2c(c1)OCCO2 (stereo unspecified),5,10*,-2,2,0,23*,27*
CC(C)CNc1cccc2c1S(=O)(=O)N(Cc1cn(Cc3cccc(C(F)(F)F)c3)nn1)Cc1ccccc1O2,5,·,·,7,3,·,·
Cc1cc2cc(CNC(=O)Cc3ccc([N+](=O)[O-])cc3)ccc2n1C,3,10*,2,4,-6,13*,21*
C=CCn1c(SCC(=O)Nc2c(C)n(C)n(-c3ccccc3)c2=O)nc2ccccc2c1=O,-3,-2,5,3,1,·,·
O=C(Nc1ccc(N2C(=O)C3CCCCC3C2=O)cc1Cl)c1cccs1 (stereo unspecified),7,18*,1,0,8,30*,46*
